# MEKK3 PB1 HTS: modulators of MEKK3-MEK5 PB1 binding, primary screen, biochemical, wildtype MEKK3, multiplex bead flow cytometry, Alexa488-MEK5; Mitogen-activated protein kinase kinase kinase 3 (Homo sapiens), Q99759; bead-based flow cytometry, Alexa488-MEK5 binding to MEKK3; actives lie on both sides; 0 = blocked by unlabeled MEK5, 100 = vehicle; binding response (% of control), % at 10 µM; 1.4% of 290,000 active;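 active = binding response more than 3 SD above or below the average of its plate-row segment, actives on both sides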;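 note: Alexa488 bead fluorescence after subtracting the streptavidin-only scavenger bead signal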
# Target sequence (Q99759 whole entry, looked up): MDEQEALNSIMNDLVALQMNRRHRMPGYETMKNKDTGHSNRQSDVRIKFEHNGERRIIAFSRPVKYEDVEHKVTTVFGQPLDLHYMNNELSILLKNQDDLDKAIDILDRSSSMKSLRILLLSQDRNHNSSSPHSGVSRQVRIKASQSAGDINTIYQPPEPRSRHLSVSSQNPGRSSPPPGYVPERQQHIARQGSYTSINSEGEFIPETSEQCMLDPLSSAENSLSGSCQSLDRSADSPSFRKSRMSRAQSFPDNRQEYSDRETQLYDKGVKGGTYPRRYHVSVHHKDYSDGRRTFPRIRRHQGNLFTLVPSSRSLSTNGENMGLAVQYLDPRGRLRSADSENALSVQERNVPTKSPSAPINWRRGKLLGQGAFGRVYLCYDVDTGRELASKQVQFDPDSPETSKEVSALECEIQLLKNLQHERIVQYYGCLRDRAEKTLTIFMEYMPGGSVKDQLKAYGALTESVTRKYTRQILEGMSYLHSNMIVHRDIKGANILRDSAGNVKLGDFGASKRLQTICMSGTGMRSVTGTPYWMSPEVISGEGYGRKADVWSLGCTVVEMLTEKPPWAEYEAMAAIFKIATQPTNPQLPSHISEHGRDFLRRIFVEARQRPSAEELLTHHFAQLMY
# MEKK2 mut-MEK5: MEK5 binding signal on mutant MEKK2 PB1, primary screen, biochemical, multiplex bead flow cytometry, Alexa488-MEK5; Alexa488-MEK5 binding to MEKK2 mutant; percent response, % at 10 µM; 0.35% of 290,000 active; AID 1530, 2009; in the data active = percent response above about 24%, passing the limit was not always enough
# GRK2 aptamer HTS: compounds blocking aptamer binding on GRK2 – biochemical, human GRK2, bead flow cytometry, HTS, primary screen. inhibition of aptamer binding, % at 10 µM. AID 488847, 2010. Beta-adrenergic receptor kinase 1 (Homo sapiens), P25098. 0.59% of 330,000 active. FAM-aptamer displacement from GRK2;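 active = inhibition of aptamer binding above 40%, roughly 3 SD of noise, on plates passing a quality check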;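 note: median bead fluorescence of bound FAM aptamer so fluorescent compounds give negative values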
# MEKK2wt PB1 HTS: modulators of MEK5 binding to wildtype MEKK2, primary screen, biochemical, multiplex bead flow cytometry, Alexa488-MEK5; Alexa488-MEK5 binding to MEKK2 WT; actives lie on both sides; binding response (% of control), % at 10 µM; 1.1% of 290,000 active; in the data active = binding response below about 67% or above about 130%
# GRK2 CP1: GRK2 aptamer-displacing inhibitors, retest, confirmation, biochemical, cherry pick 1, bead flow cytometry | shares compounds with GRK2 aptamer HTS | aptamer displacement, % at 10 µM | 4% of 2,000 active | bead-bound GRK2, FAM-aptamer displacement | AID 504451, 2011;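 active = aptamer displacement above 40%, near three times the noise of non-fluorescent compounds, on plates passing quality checks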;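 note: negative values mostly reflect intrinsic compound fluorescence rather than true enhancement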
# Aptamer quench: counter-screen for GRK2 aptamer inhibitors: fluorescent aptamer quenchers; fluorescence change (kMESF span), kMESF (test concentration not listed); 110 tested, under 10 active; AID 504521; Fluorescent RNA aptamer beads, quenching, flow cytometry; stronger effect = higher value; shares compounds with GRK2 aptamer HTS;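 active = compounds whose bead fluorescence drops by more than 37 kMESF across the dose range, marking them as dye quenchers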
# FAM quench CP1: aptamer fluorescence quenching in GRK2 counter-screen. shares compounds with GRK2 aptamer HTS. Carboxyfluorescein RNA aptamer on beads, flow cytometry quenching; stronger effect = lower value. fluorescence response (% of DMSO), % at 10 µM. 2,000 tested, under 10 active. AID 504580;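 active = compounds that quench the bead-bound fluorescent RNA probe, cutting fluorescence to under half of the solvent control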;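 note: counterscreen run without GRK2 so only probe quenching by compound is measured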
# GRK2 CP2: GRK2 aptamer-displacing inhibitors, hit retest, confirmation, biochemical, cherry pick 2, bead flow cytometry | shares compounds with GRK2 aptamer HTS | bead-bound GRK2, FAM-aptamer displacement | inhibition of aptamer binding, % at 10 µM | 360 tested, under 10 active | AID 504782, 2011;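 active = inhibition of aptamer binding above 40%, about triple the noise seen with nonglowing compounds, on plates passing quality control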;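 note: negative values mostly come from compounds that fluoresce themselves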
# FAM quench SP: aptamer fluorescence quenching in GRK2 counter-screen. shares compounds with GRK2 aptamer HTS. carboxyfluorescein RNA aptamer beads, flow cytometry quenching; stronger effect = lower value. fluorescence response vs DMSO, % at 10 µM. 360 tested, under 10 active. AID 588494;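 active = response vs DMSO under 50%, meaning signal dropped by over half, treated as fluorescence quencher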;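 note: labelled aptamer on streptavidin beads without GRK2 as a quench counter-screen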
# FAM quench DR: quenchers of FAM-labeled RNA aptamer fluorescence, dose response, artefact control for GRK2 aptamer binding project, biochemical, powder set 1, flow cytometry; 35 tested, under 10 active; shares compounds with GRK2 aptamer HTS; Bead-bound FAM RNA aptamer fluorescence quenching; stronger effect = lower value; fluorescence ratio to DMSO, % at 11.1 µM;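 active = compounds that dim the fluorescent label, raw bead signal shifting by over 33 units between lowest and highest dose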
# A number is an active result; n = inactive; x = not tested or not shown. A selection: hits, their analogues and other compounds. The true share with any hit is near 2.5%.
SMILES,MEKK3 PB1 HTS,MEKK2 mut-MEK5,GRK2 aptamer HTS,MEKK2wt PB1 HTS,GRK2 CP1,FAM quench CP1,others
CC(C)(C)c1ccc(-c2c(C#N)c(N)nc3c2CCCC3)s1,n,n,n,n,x,x,
C/C(=N/NS(=O)(=O)c1ccc(Cl)cc1)c1cccc(NC(=O)c2ccncc2)c1,n,n,n,n,x,x,
O=C(NCc1ccc(F)cc1)c1c2c(nc3ccccc13)CCC2,n,n,n,n,x,x,GRK2 CP2=n;FAM quench SP=n
Cc1nnc(SCC(=O)N(CC(C)C)c2c(N)n(Cc3ccccc3)c(=O)[nH]c2=O)n1N,x,x,n,x,x,x,
Cc1ccc(C)c(NC(=O)CCN2C(=O)C3CC=CCC3C2=O)c1 (stereo not given),x,x,68.0,x,n,n,
COc1cc(SC)ccc1C(=O)NNC(=O)c1cc(C)oc1C,x,x,45.0,x,n,n,
CC#CCN1c2ccccc2[C@]23C[C@@H](C(=O)OC)N(C(=O)c4cc(C)oc4C)C2=NC(C(=O)OC)=C(C(=O)OC)[C@H]13,n,n,n,n,x,x,
CCCc1ccc2oc(C(=O)N(C)Cc3cnccn3)c(C)c2c1,n,n,n,n,x,x,
O=C(Nc1cccc(-c2ccc(N3CCOCC3)nn2)c1)c1ccccc1,x,x,n,x,n,n,Aptamer quench=n
c1ccc2sc(N3CN(CCN4CCOCC4)CN(c4nc5ccccc5s4)C3)nc2c1,n,n,n,n,n,n,
Cc1ccc(S(=O)(=O)N2CCCCC2C)cc1[N+](=O)[O-] (stereo not given),n,n,n,n,x,x,
CN(c1nc2ccccc2[nH]c1=O)C1CCCCC1,n,n,n,n,x,x,
COc1ccc(CN2CCN(C(C)C)C(CCO)C2)cc1Cn1cncn1 (stereo not given),n,n,46,n,n,n,
O=S(=O)(c1ccc(N2CCOCC2)cc1)N1CCOCC1,n,n,n,n,x,x,
Cc1cc(C)cc(NS(=O)(=O)c2ccc3c(c2)C(C)(C)C(=O)N3C)c1,n,n,n,n,x,x,
C=CCNC(=S)NNC(=O)c1ccc(=O)n(Cc2ccc(Cl)cc2Cl)c1,n,n,n,n,x,x,
O=C(Nc1ccc(S(=O)(=O)Nc2ccnn2-c2ccccc2)cc1)C(F)(F)F,n,n,n,n,x,x,
CCN(c1ccccc1)S(=O)(=O)c1cccc(C(=O)NCCN2CCOCC2)c1,x,x,n,x,x,x,
CCCOc1ccc(N2C(=O)CC(NCc3ccc(S(N)(=O)=O)cc3)C2=O)cc1 (stereo not given),n,n,n,n,x,x,
CC1=NN(c2cccc(C(=O)O)c2)C(=O)/C1=C\C=C\c1ccco1,n,n,83,n,60,n,Aptamer quench=n
CN1C(N)=NC(=O)/C1=C/c1ccccc1F,n,n,n,n,x,x,
Cn1c(=O)c(C(=O)NNC(=O)c2cccc(Cl)c2)c(O)c2ccccc21,n,n,90,n,65,n,Aptamer quench=n
CCOc1ccccc1C1c2[nH]c3ccccc3c2C[C@H]2C(=O)N(C3CCN(Cc4ccccc4)CC3)CC(=O)N12 (stereo not given in full),n,n,n,n,n,n,
Cc1cc(C)cc(NC(=O)c2ccc([N+](=O)[O-])o2)c1,n,n,x,n,x,x,
Cc1cc(=O)[nH]c2ccc(S(=O)(=O)NC3CCCCC3)cc12,n,n,n,n,x,x,
SMILES,MEKK3 PB1 HTS,MEKK2 mut-MEK5,GRK2 aptamer HTS,MEKK2wt PB1 HTS,GRK2 CP1,FAM quench CP1,others
COc1ccc(CCNC(=O)CSc2ccc3nnc(CCNC(=O)c4ccc(C)cc4)n3n2)cc1OC,n,n,61.0,n,x,x,GRK2 CP2=n;FAM quench SP=n
O=C(NCc1ccco1)c1c2c(nc3ccccc13)CCC2,x,x,n,x,x,x,GRK2 CP2=n;FAM quench SP=n
COC(=O)c1c(C)nc(C)c(C(=O)OC)c1-c1ccc(OC)c(OC)c1,n,n,54.0,n,n,n,
Cc1ccccc1C1c2[nH]c3ccccc3c2C[C@H]2C(=O)N(C3CCN(Cc4ccccc4)CC3)CC(=O)N12 (stereo not given in full),n,n,n,n,n,n,
O=C(Nc1cccc(-n2cnnn2)c1)c1cnccc1Cl,n,n,n,n,x,x,
NS(=O)(=O)c1ccc(CCNC(=O)C(=O)NCC2OCCN2S(=O)(=O)c2ccc(F)cc2)cc1 (stereo not given),n,n,n,n,x,x,
O=c1c2cc([N+](=O)[O-])ccc2nc2n1CCCC2,n,n,64,n,n,n,
CC(=O)Nc1ccc(S(=O)(=O)NNc2cccc(C)c2)cc1,n,n,n,n,x,x,
Cc1c(NS(=O)(=O)c2cc(C(=O)NCc3ccco3)cc(Cl)c2Cl)c(=O)n(-c2ccccc2)n1C,x,x,n,x,x,x,
O=C(Cc1ccc(Br)cc1)OCC(=O)N1CCc2ccccc2C1,n,n,46.0,n,x,x,GRK2 CP2=n;FAM quench SP=n
N#Cc1ccc(/C=C/C(=O)c2ccccc2)cc1,n,n,51,n,n,n,
CCCn1nnnc1NCc1c(F)cccc1Cl,n,n,100.0,n,n,n,
COc1ccc(CCNCc2ccc(OCc3ccccc3)cc2)cc1,n,n,58,136,n,n,
Cn1c(=O)c2c(nc(SCC(=O)NCc3ccc4c(c3)OCO4)n2Cc2ccccc2)n(C)c1=O,n,n,53,n,n,n,
Cc1cccc(C(=O)N2CCN(c3ccccn3)CC2)c1,n,n,75,n,n,n,
Cc1ccc(C(=O)NCC(=O)NCC(c2cccs2)N(C)C)cc1C (stereo not given),x,x,n,x,x,x,
C=CCNC(=O)c1ccc(C(=O)c2ccccc2)cc1,n,n,67,n,n,n,
COC(=O)[C@H](Cc1ccccc1)NC(=O)C1(OC(C)=O)CC(OC(C)=O)C(OC(C)=O)C(OC(C)=O)C1 (stereo not given in full),n,n,63,n,n,n,
Cc1c(NC(=O)c2ccc(S(=O)(=O)N(C)C)cc2)cccc1-n1cnnn1,x,x,94,x,n,n,
CCN1CCN(Cc2ccc(NC(=O)c3ccc(C)c(NC(=O)N4CCNC4=O)c3)cc2C(F)(F)F)CC1,n,n,n,n,x,x,
Cc1ccccc1-n1ccnc1SCC(=O)NC1CCCC1,n,n,49.0,n,n,n,
CCOC(=O)c1sc2nc3c(SCC(=O)O)cc(C(=O)c4ccccc4O)cn3c(=O)c2c1C,n,n,63,n,n,n,

# Source: PubChem BioAssay (NMMLSC)
